Measurements published in PubChem BioAssay (NCATS).
Inconclusive results are not listed. Active and inactive are the calls of the source. Calls come from the whole dose curve; as a rule, active = well fitted cell-killing curve with a large enough effect; inconclusive = small, poorly fitted or top-dose-only effect, or effect the other way; inactive = flat fitted curve, though single readings scatter.

Key:
Experiment in all cases: Primary qHTS to identify gynecologic anti-cancer compounds using libraries of approved drugs and bioactive compounds (AID 1345084); note: nearly all actives have a fitted effect of over 55% in size
Conditions in all cases: Gynecologic cancer cell panel viability, ATPlite luminescence, 48 h; series mostly up to 57.5 µM
OV90 = system: OV90
In short: (§1)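 Cells, 1,000 per well, plated 16 h, then exposed 48 h at 37 C to compounds. Viability by ATPlite luminescence after 15 min at room temperature.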

PA-1 = system: PA-1
In short: as §1

SKOV3 = system: SKOV3
In short: as §1

Tov-21-G = system: Tov-21-G
In short: as §1

Tov112D = system: Tov112D
In short: as §1
% is set by controls: 0 for no effect and ±100 for the full control effect.

C[C@@]12CC3(S(=O)(=O)O)OC(O1)[C@]1(COC(=O)c4ccccc4)[C@H]3C[C@]21O[C@@H]1O[C@H](CO)[C@@H](O)[C@H](O)[C@H]1O
inactive: Potency (OV90) | Potency (PA-1) | Potency (SKOV3) | Potency (Tov-21-G) | Potency (Tov112D)

COC1CC(O[C@H]2CC[C@@]3(C)C(=CC[C@]4(O)C3[C@H](O)[C@@H](O)[C@]3(C)[C@@H]([C@H](C)O)CC[C@@]34O)C2)OC(C)C1OC1CC(OC)C(OC2CC(OC)C(OC3OC(C)C(OC4OC(CO)C(O)C(O)C4O)C(OC)C3O)C(C)O2)C(C)O1 (stereo not given in full)
inactive: activity change, negative = cytotoxicity (OV90) -7.88% [at 11.6 µM] | activity change, negative = cytotoxicity (PA-1) -4.49% [at 11.6 µM] | activity change, negative = cytotoxicity (SKOV3) 1.02% [at 11.6 µM] | activity change, negative = cytotoxicity (Tov-21-G) -0.0649% [at 11.6 µM] | activity change, negative = cytotoxicity (Tov112D) 1.61% [at 11.6 µM]

CC1=COC(OC2OC(CO)C(O)C(O)C2O)C2C(CO)CC(OC(=O)/C=C/c3ccc(O)cc3)C12 (stereo not given)
inactive: Potency (OV90) | Potency (PA-1) | Potency (SKOV3) | Potency (Tov-21-G) | Potency (Tov112D)

C=C1CC[C@@]2(OC1)O[C@H]1CC3[C@@H]4CC=C5C[C@H](O[C@H]6OC[C@@H](O)C(O)[C@@H]6O[C@@H]6O[C@@H](C)[C@H](O)[C@@H](O[C@@H]7O[C@H](CO)[C@@H](O)[C@H](O)[C@H]7O)[C@H]6O)C[C@@H](O)[C@]5(C)C4CC[C@]3(C)[C@H]1[C@@H]2C (stereo not given in full)
inactive: activity change, negative = cytotoxicity (OV90) 6.02% [at 11.6 µM] | activity change, negative = cytotoxicity (PA-1) 3.82% [at 11.6 µM] | activity change, negative = cytotoxicity (SKOV3) 0.203% [at 11.6 µM] | activity change, negative = cytotoxicity (Tov-21-G) 7.35% [at 11.6 µM] | activity change, negative = cytotoxicity (Tov112D) 1.29% [at 11.6 µM]

COc1ccc(O[C@@H]2O[C@H](CO)[C@@H](O)[C@H](O)[C@H]2O)cc1OC
inactive: Potency (OV90) | Potency (PA-1) | Potency (SKOV3) | Potency (Tov-21-G) | Potency (Tov112D)

O=C(O)C1(c2ccc(-c3ccc(Cl)c(Cl)c3)c(F)c2)CC1
inactive: Potency (OV90) | Potency (PA-1) | Potency (SKOV3) | Potency (Tov-21-G) | Potency (Tov112D)

C/C=C(\C)C(=O)OCC1OC(OCC2OC(OC3(CO)OC(CO)C(O)C3O)C(O)C(O)C2O)C(O)C(O)C1O (stereo not given)
inactive: Potency (OV90) | Potency (PA-1) | Potency (SKOV3) | Potency (Tov-21-G) | Potency (Tov112D)

CCC(C)/C=C(C)/C=C/C1=CC2=C(Cl)C(=O)C(C)(OC(C)=O)C(=O)C2=CN1C(CC(=O)O)C(=O)O (stereo not given)
inactive: Potency (OV90) | Potency (PA-1) | Potency (SKOV3) | Potency (Tov-21-G) | Potency (Tov112D)

COc1ccc(CCC(=O)O)c(O[C@@H]2O[C@H](CO)[C@@H](O)[C@H](O)[C@H]2O)c1
inactive: Potency (OV90) | Potency (PA-1) | Potency (SKOV3) | Potency (Tov-21-G) | Potency (Tov112D)

COc1c2ccoc2nc2c(OC)c(O[C@@H]3O[C@@H](C)[C@H](O)[C@@H](O[C@@H]4O[C@H](CO)[C@@H](O)[C@H](O)[C@H]4O)[C@H]3OC(C)=O)ccc12
inactive: Potency (OV90) | Potency (PA-1) | Potency (SKOV3) | Potency (Tov-21-G) | Potency (Tov112D)

CC1CC2(O)OC(=O)C3=C2C(CCC3)[C@@]12C[C@@H](c1ccoc1)OC2=O (stereo not given in full)
inactive: Potency (OV90) | Potency (PA-1) | Potency (SKOV3) | Potency (Tov-21-G) | Potency (Tov112D)

COc1cc(CCCO)ccc1O[C@@H]1O[C@H](CO)[C@@H](O)[C@H](O)[C@H]1O
inactive: Potency (OV90) | Potency (PA-1) | Potency (SKOV3) | Potency (Tov-21-G) | Potency (Tov112D)

COc1ccc(CC(=O)NCc2ccccc2-c2ccccc2C(=O)NCCc2cccnc2)cc1
inactive: Potency (OV90) | Potency (PA-1) | Potency (SKOV3) | Potency (Tov-21-G) | Potency (Tov112D)

COc1cc(C(C)=O)ccc1O[C@@H]1O[C@H](CO[C@@H]2OC[C@@H](O)[C@H](O)[C@H]2O)[C@@H](O)[C@H](O)[C@H]1O
inactive: Potency (OV90) | Potency (PA-1) | Potency (SKOV3) | Potency (Tov-21-G) | Potency (Tov112D)
